Drawing on PubChem BioAssay (NCI), this text covers growth inhibition for 20 molecules.

Assay [1] can be described thus: NCI Yeast Anticancer Drug Screen. Data for the rad50 strain (AID 155).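 Also: 0% = growth of vehicle-only cultures of the same strain.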 The following applies: S. cerevisiae rad50 strain growth inhibition; at 50.0 µM; active compounds read high. An outline of the steps: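 Readout: growth inhibition relative to vehicle-treated cultures. Compound exposure was carried out in a genetically defined yeast strain deficient in DNA damage repair.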

A short description of assay [2]: NCI Yeast Anticancer Drug Screen. Data for the mec2-1 strain (AID 157). The following applies: S. cerevisiae mec2-1 strain, at 50.0 µM, active compounds read high. An outline of the steps: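 Readout is yeast growth inhibition, normalised to vehicle-treated controls, in the mec2-1 strain exposed to compound.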
The nature of assay [3]: NCI Yeast Anticancer Drug Screen. Data for the sgs1 mgt1 strain (AID 161).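 Also: 0% = growth of cultures given vehicle only.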 The following applies: S. cerevisiae sgs1 mgt1 strain, at 50.0 µM, active compounds read high. In a few lines:
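Compounds are added to genetically altered yeast, and growth is compared with cultures given vehicle alone to give percent inhibition.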

Assay [4] can be described thus: NCI Yeast Anticancer Drug Screen. Data for the cln2 rad14 strain (AID 165).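 Also: 0% = growth equal to vehicle treated cultures.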 The conditions noted are these: S. cerevisiae cln2 rad14 strain, at 50.0 µM, active compounds read high. An outline of the steps: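 Relative to vehicle controls, growth inhibition of compound-treated cln2 rad14 yeast was recorded.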
A short description of assay [5]: NCI Yeast Anticancer Drug Screen. Data for the bub3 strain (AID 167). The conditions noted are these: S. cerevisiae bub3 mutant strain, at 50.0 µM, active compounds read high. An outline of the steps:
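Readout: yeast growth inhibition, expressed relative to vehicle-only wells. The test organism is a mutant strain from a panel with lesions in DNA repair or checkpoint genes.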

A short description of assay [6]: NCI Yeast Anticancer Drug Screen. Data for the mlh1 rad18 strain (AID 175). The following applies: S. cerevisiae mlh1 rad18 strain growth inhibition; at 50.0 µM; active compounds read high. In a few lines:
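Test agents were incubated with a yeast strain of defined genotype (DNA damage repair defect). Inhibition of growth was derived by comparison with vehicle-exposed cultures.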

SMILES strings stand for the structures. This is part of a sample that, as a whole, favours compounds with a hit. Of some 79,000 tested, about 15% had one in any assay. A number with no mark means an inactive call. Activity calls are given as the source filed them. Rule as the data show it: active = growth inhibition above about 70%; inactive = the rest.

Turning to `O=C(NN=C1c2ccccc2-c2ccccc21)C(F)(F)F`, the growth inhibition in assay [1] is 87% (active); in assay [2], 2.05%; in assay [3], 4.65%; in assay [4] it was 31.2%; in assay [5], 6%; in assay [6], 21.9%.
On to `COC(=O)/C=C/CCOS(C)(=O)=O`, for which the growth inhibition in assay [1] was 9.6%; in assay [2] it was -35%; in assay [3], 0.55%; in assay [4] it was -39%; in assay [5], -3.25%; in assay [6] it was 16.5%.
Take `CCCCCCCCCCCCCCC/C=C\C(=O)O`: the growth inhibition in assay [1] was 15.2%; in assay [2], -5.8%; in assay [3] it was -3.4%; in assay [4] it was 10.3%; in assay [5], 9.45%; in assay [6], 1.4%.
For `CC(O)CCNc1nnc2c3ccccc3n(C)c2n1` (stereo not given), the growth inhibition in assay [1] is 5.95%; in assay [2], 0.65%; in assay [3], 0.1%; in assay [4] it was 44.2%; in assay [5], 5.3%; in assay [6] it was -16.2%.
Take `CCCCCCCC(=O)C(C)C`: the growth inhibition in assay [1] was 7.55%; in assay [2], 5.85%; in assay [3], 11.8%; in assay [4] it was 4.4%; in assay [5], 9.6%; in assay [6], 4.35%.
Take `CC(C)C(CNC(=S)Nc1ccccc1)(c1ccccc1)c1ccccc1`: the growth inhibition in assay [1] was 6.9%; in assay [2], 13.1%; in assay [3], 5.25%; in assay [4], 1.85%; in assay [5] it was 8.95%; in assay [6], 12.8%.
As for `C/C(=C/C=C(c1ccccc1)c1ccccc1)C1CCC2C3CCC4CC5CCC4(C)C3(O5)C(=O)CC12C` (stereo not given), the growth inhibition in assay [1] was 89.6% (active); in assay [2], 60.6%; in assay [3], 73% (active); in assay [4], 83% (active); in assay [5], 93.3% (active); in assay [6], 92.8% (active).
For `CO[C@@H]1C[C@H]2[C@@H]3CC[C@H]([C@H](C)COC(C)=O)[C@@]3(C)CC[C@@H]2[C@@]2(C)CC[C@H]3C[C@]312`, the growth inhibition was -4.65% in assay [1]; 5.8% in assay [2]; 1.55% in assay [3]; -9.65% in assay [4]; -1.6% in assay [5]; 5.4% in assay [6].
For the molecule `COc1cccc(/C(C#N)=N/NC(=O)c2nc[nH]c2C)c1`, the growth inhibition was 9.5% in assay [1]; 8.9% in assay [2]; 19.8% in assay [3]; 10.9% in assay [4]; 13.1% in assay [5]; 8.95% in assay [6].
Take `Nc1cc(N)nc(S(=O)O)n1`: the growth inhibition in assay [1] was 18.9%; in assay [2] it was 2.85%; in assay [3] it was 16.1%; in assay [4], 10.7%; in assay [5], 19.8%; in assay [6], 35.9%.
Regarding `CNCC(OC(C)C)c1ccc(O)c(O)c1` (stereo not given), the growth inhibition is -3.3% in assay [1]; -2.85% in assay [2]; -0.05% in assay [3]; -36.4% in assay [4]; -19.2% in assay [5]; 16.2% in assay [6].
For the molecule `CC(=O)[CH-]C(=O)c1ccccc1.CC(=O)[CH-]C(=O)c1ccccc1.CC(C)CCCC(C)[C@H]1CCC2[C@@H]3CC=C4C[C@@H]([O-])CC[C@]4(C)C3CC[C@@]21C.CC[O-].[Ti+4]` (stereo not given in full), the growth inhibition is 11.2% in assay [1]; 0.05% in assay [2]; 10.2% in assay [3]; -33.9% in assay [4]; 23.2% in assay [5]; 3.85% in assay [6].
Turning to `Cc1nc(C)c(N2CCN(CN)CC2)c(=O)[nH]1`, the growth inhibition in assay [1] was -45.2%; in assay [2] it was -32.8%; in assay [3], -48%; in assay [4] it was 30.6%; in assay [5], 14.3%; in assay [6], -72.3%.
Regarding `Cn1c(-c2ccc(/C=N/N=C(N)N)cc2)c[n+]2ccccc12`, the growth inhibition in assay [1] is 8.85%; in assay [2], 4.3%; in assay [3], 4%; in assay [4] it was 0.8%; in assay [5] it was -3.85%; in assay [6] it was 32.5%.
Consider `c1ccc(C2=NOC3C4CCC(C4)C23)cc1` (stereo not given), for which the growth inhibition in assay [1] is -37.6%; in assay [2] it was -20.4%; in assay [3] it was -28.4%; in assay [4], -21%; in assay [5], -8.85%; in assay [6], -20.1%.
`O=c1c2ccccc2oc2cc3c(c(O)c12)CCCC3`: the growth inhibition in assay [1] is -7.65%; in assay [2], -13.9%; in assay [3] it was -14.5%; in assay [4] it was -6.95%; in assay [5], 3.15%; in assay [6] it was -2.95%.
Consider `C[N+](C)(CCS(=O)(=O)[O-])C1CCCCC1`, for which the growth inhibition in assay [1] is -6.65%; in assay [2], -8.7%; in assay [3] it was -8.9%; in assay [4], -23.1%; in assay [5], 6.75%; in assay [6], -12.8%.
`CCCOCOCCC`: the growth inhibition in assay [1] was -22.5%; in assay [2], 0.05%; in assay [3] it was -13.2%; in assay [4], -28.4%; in assay [5], 11.7%; in assay [6], -27.5%.
As for `Cc1cccc(C(C)(C)C)c1NC(=O)CC1C(=O)Nc2ccccc2S1(=O)=O` (stereo not given), the growth inhibition is 4.85% in assay [1]; 1.8% in assay [2]; -4.4% in assay [3]; 8.95% in assay [4]; 9.5% in assay [5]; 23.9% in assay [6].
In the case of `CNc1ccn(C2OC(CO)C(O)C2SC(C)(C)C)c(=O)n1` (stereo not given), the growth inhibition in assay [1] is 6.15%; in assay [2], 0.25%; in assay [3], 13.7%; in assay [4], 9.1%; in assay [5], 0.45%; in assay [6], 28.6%.
